IDE act: activators of human insulin-degrading enzyme in cells | HEK cells, FAbeta-B cleavage, fluorescence polarization; 0% vehicle, 100% cell-free pure enzyme wells | AID 493087 | activation, % at 5.96 µM | 0.073% of 340,000 active;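 active = activation above the mean of all tested compounds plus 3 SD, set per screening campaign, cut at about 17% in these data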
Target sequence (P14735 whole entry, looked up): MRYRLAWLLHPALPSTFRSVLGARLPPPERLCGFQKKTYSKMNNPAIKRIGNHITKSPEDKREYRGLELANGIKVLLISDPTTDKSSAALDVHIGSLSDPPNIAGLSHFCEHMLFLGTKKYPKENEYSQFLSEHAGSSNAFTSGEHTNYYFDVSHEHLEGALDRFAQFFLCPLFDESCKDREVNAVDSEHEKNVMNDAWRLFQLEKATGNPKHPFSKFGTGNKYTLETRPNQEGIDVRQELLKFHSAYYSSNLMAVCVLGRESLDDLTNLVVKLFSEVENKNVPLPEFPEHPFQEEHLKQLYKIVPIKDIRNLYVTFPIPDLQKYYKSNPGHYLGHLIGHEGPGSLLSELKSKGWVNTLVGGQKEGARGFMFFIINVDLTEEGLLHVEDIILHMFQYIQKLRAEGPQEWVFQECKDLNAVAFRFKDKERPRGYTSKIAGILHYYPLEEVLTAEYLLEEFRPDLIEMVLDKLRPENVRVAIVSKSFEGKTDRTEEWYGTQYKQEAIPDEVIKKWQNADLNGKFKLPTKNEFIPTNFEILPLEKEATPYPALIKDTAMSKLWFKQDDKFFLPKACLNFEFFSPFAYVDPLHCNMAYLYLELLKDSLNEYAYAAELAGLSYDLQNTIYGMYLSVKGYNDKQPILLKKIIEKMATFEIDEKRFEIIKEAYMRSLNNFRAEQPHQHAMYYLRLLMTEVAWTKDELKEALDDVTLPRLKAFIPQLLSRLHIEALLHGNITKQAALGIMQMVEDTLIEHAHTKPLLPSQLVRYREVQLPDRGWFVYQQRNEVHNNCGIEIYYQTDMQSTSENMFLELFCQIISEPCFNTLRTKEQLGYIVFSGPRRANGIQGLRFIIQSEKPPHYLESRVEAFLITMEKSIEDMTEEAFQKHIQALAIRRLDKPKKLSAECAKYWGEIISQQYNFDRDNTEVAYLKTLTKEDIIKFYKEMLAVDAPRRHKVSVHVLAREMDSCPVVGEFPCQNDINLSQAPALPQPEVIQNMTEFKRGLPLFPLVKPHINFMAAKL
CRFBP-R2 block: antagonists of CRF-binding protein/CRF-R2 receptor complex | HEK293 CRF-R2/CRF-BP, CRF-induced calcium fluorescence | inhibition, % at 11.8 µM | 0.59% of 350,000 active | AID 588475;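 active = inhibition of the ligand-induced calcium signal above about 50% at the single tested concentration, limit read from the data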
TPT1 inhibitor: inhibitors of Candida albicans tRNA 2'-phosphotransferase TPT1; inhibition, % at 5 µM; 0.81% of 300,000 active; recombinant caTPT1, FP RNA substrate dephosphorylation;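 active = inhibition above the mean of all tested compounds plus 3 SD, set per screening campaign, cut at about 24% in these data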
IDE cell inh: cellular human IDE inhibition; P14735; HEK cells, FAbetaB cleavage, fluorescence polarization; inhibition, % at 5.59 µM; 0.41% of 320,000 active;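 active = percent inhibition above the average of all tested compounds plus 3 SD, set per screening campaign, cut at about 16% in these data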;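 also: IDE supplied by intact live HEK cells; FP after avidin binding of uncleaved biotin substrate so inhibition keeps polarization high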
CRFBP-R2 agonist: CRF-BP/CRF-R2 complex agonism. HEK293 CRF-R2/CRF-BP, calcium dye fluorescence (FLIPR); percent of saturating CRF peptide response. AID 588473. 0.46% of 350,000 active. activation, % at 13.2 µM;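 active = activation of at least 50%, plus an integration ratio under a set limit after plate pattern correction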
Myeloid diff MLP: myeloid differentiation induction; ER-HoxA9 myeloid progenitors, lysozyme-GFP differentiation, flow cytometry; calls only at 10 µM; 1% of 360,000 active;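 active = normalized GFP-positive differentiation at or above the plate's own cutoff, the solvent-only control mean plus 3 SD; inconclusive = no clear call, values can overlap the other calls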;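 also: cells exposed to compound for four days before flow analysis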
Of the large screens only hits and unclear results are named; the others gave an inactive call. An excerpt weighted towards active compounds, which were near 2.6% of everything screened.

CC1(c2ccccc2)NC(=O)N(NC(=O)COC(=O)c2cc(Br)ccc2O)C1=O (centres undefined)	none
COCCC(=O)N1CCC(Oc2ccc(C(=O)N3CCCCC3CCO)cc2)CC1 (centres undefined)	none
O=C(CNC(=O)c1sc2ccccc2c1Cl)Nc1ccccc1F	none
Cc1ccc(C2=CSC3=NNC4(CCCCC4)NN23)cc1	Myeloid diff MLP active
Cc1cc(C(F)(F)F)c(C#N)c(SCC(=O)Nc2nc3ccccc3s2)n1	CRFBP-R2 agonist 80, Myeloid diff MLP active
CC1(C)CC[C@]2(C(=O)O)CC[C@]3(C)C(=CC[C@@H]4[C@@]5(C)CC[C@H](O[C@@H]6O[C@H](C(=O)O)[C@@H](O)[C@H](O[C@@H]7OC[C@H](O)[C@H](O)[C@H]7O)[C@H]6O)C(C)(C)[C@@H]5CC[C@]43C)[C@@H]2C1	CRFBP-R2 agonist 256 (no result: TPT1 inhibitor)
CCOC(=O)C1=C(C)N=c2s/c(=C/c3cccc([N+](=O)[O-])c3O)c(=O)n2C1c1ccc(OC)cc1OC (centres undefined)	CRFBP-R2 block 59
CCOC(=O)C1=C(C)NC2=C(C(=O)CC(c3cccs3)C2)C1c1cccs1 (centres undefined)	Myeloid diff MLP active
COc1ccccc1NC(=O)C1CCN(C(=O)NCc2ccccc2)CC1	none
C/C(=N/O)c1ccccn1	none
Cc1ccc(NC(=O)CSC2=C(C#N)C(c3ccco3)CC(=O)N2)cc1 (centres undefined)	CRFBP-R2 block 109
Cc1ccc(C(=O)N/C(=C\c2cn(C)c3ccccc23)C(=O)NCCCN2CCOCC2)cc1	CRFBP-R2 block 101
CC1CCOC2(O1)C(=O)Nc1ccccc12 (centres undefined)	none
CCOc1ccc(S(=O)(=O)N2CCN(C(=O)c3cccnc3)CC2)cc1	none
CCOc1ccc(NS(=O)(=O)c2ccc(NC(=O)[C@@H]3CCCC[C@@H]3C(=O)O)cc2)cc1	CRFBP-R2 agonist 189.5
O=C(Cc1ccc(NC(=O)C2CCN(C(=O)C3CCC3)CC2)cc1)Nc1ccc(C(=O)N2CCOCC2)cc1	none (no result: TPT1 inhibitor, IDE cell inh)
COc1ccc(OC)c(S(=O)(=O)N2CCC(C(=O)NCc3ccccc3OC)CC2)c1	none
COCOc1cc(O)c(C(=O)/C=C/c2ccccc2)c(OCOC)c1	none
CCOc1ccc(C2C(C#N)=C(N)N3C(=C2C#N)Sc2ccccc23)cc1 (centres undefined)	CRFBP-R2 agonist 93
CCCCCCn1c(=O)[nH]c2nc3cc(N)c(C)cc3nc2c1=O	CRFBP-R2 agonist 324.9 (no result: TPT1 inhibitor, IDE cell inh)
O=[N+]([O-])c1cc(Cl)cc(/C=N/Nc2nc3ccccc3s2)c1O	CRFBP-R2 block 82
CC(C)C(Sc1nc(-c2ccccc2)cc(-c2ccccc2)c1C#N)C(=O)O (centres undefined)	CRFBP-R2 block 68.5
Cc1ccc2nc(N3CC(=O)Nc4ccccc43)nc(-c3ccccc3)c2c1	Myeloid diff MLP active
O=C1N=C(N2C=CC(=C3C=CNC=C3)C=C2)/C(=C/N=NC(=O)c2ccccc2)S1	none
O=C(O)CCCC[C@@H]1SC[C@@H]2NC(=O)N[C@@H]21	IDE act 64
O=C(Oc1ccc(Cl)c(Cl)c1)C1=CC=CN2CCS(=O)(=O)N=C12	none (no result: TPT1 inhibitor)
C[C@@H]1CN([C@@H](C)CO)C(=O)CCCn2nncc2CO[C@H]1CN(C)Cc1ccc2cccnc2c1	none (no result: IDE act, TPT1 inhibitor, IDE cell inh)
CN(C)CCNc1ccc2ncn3c4ccc(O)cc4c(=O)c1c23	CRFBP-R2 agonist 75 (no result: TPT1 inhibitor, IDE cell inh, Myeloid diff MLP)
O=C1/C(=C\c2cccc(O)c2)SC(=S)N1Cc1ccccc1	none
Cc1ccc(C(=O)N/N=C\c2ccccn2)cn1	CRFBP-R2 block 113
Cc1cc(SCC(=O)Nc2cccc(S(=O)(=O)NC3=NCCCCC3)c2)c(C)cc1Br	Myeloid diff MLP active
CC(C)Sc1nnc(-c2c[nH]c3ccccc23)n1C	none
CCN(CC)C(=O)CSc1ncnc2c1nnn2-c1ccc(OC)cc1	CRFBP-R2 block 84
COc1cc(C#N)ccc1OCC(=O)Nc1cccc(S(=O)(=O)N(C)c2ccccc2)c1	none (no result: IDE act, TPT1 inhibitor, IDE cell inh)
COc1ccc(C2C(C(C)=O)=C(O)C(=O)N2CCCn2ccnc2)cc1OC (centres undefined)	none
O=C(COC(=O)c1cccc(S(=O)(=O)N2CCCCC2)c1)NCc1ccccc1	none (no result: TPT1 inhibitor, IDE cell inh)
COC(=O)N/N=C/c1ccc([N+](=O)[O-])s1	Myeloid diff MLP active
Cc1ccc(C(=O)N/C(=C\c2ccc(-c3cccc([N+](=O)[O-])c3)o2)C(=O)NCCCN(C)C)cc1	none
O=c1cc(N2CCN(c3ccccc3)CC2)[nH]c(=O)n1Cc1ccc(F)cc1	Myeloid diff MLP active
Cc1cc(C)c2nc(NC(=O)c3ccc4c(=O)n5c(nc4c3)CCCCC5)sc2c1	CRFBP-R2 block 58.8
C=CCn1ccc(O)c(Cc2ccc(Cl)cc2)c1=O	none
COc1ccc(NC(=S)N2CCN(C(c3ccccc3)c3ccccc3)CC2)c(OC)c1	none
CCN(CC)C(=O)CSc1ncnc2c1nnn2-c1ccc(F)cc1	none
COc1ccc(/C=C/C(=O)NCC(=O)N/N=C(\C)Cc2ccccc2)cc1	none
CCOc1ccc(C(=O)OCC(=O)Nc2cccnc2Cl)cc1OCC	CRFBP-R2 block 103 (no result: TPT1 inhibitor)
C=CCN1C(c2cccc(C(F)(F)F)c2)=CS/C1=C(/C#N)c1nnc(N2CCOCC2)n1-c1ccccc1	CRFBP-R2 agonist 108.0
Cc1ccc(N2C(=O)c3sc4nnc(C)c(=O)n4c3C2=O)cc1	CRFBP-R2 block 52
CC(NC(=O)C1CCN(S(=O)(=O)c2cccs2)CC1)c1cccc(Cl)c1 (centres undefined)	none (no result: TPT1 inhibitor)
CC(C)[C@H](NC(=O)C1(c2ccccc2)CCN(C(=O)OC(C)(C)C)CC1)C(=O)O	Myeloid diff MLP active
CC(=O)Nc1sc2c(c1C(c1ccccc1Cl)N1CCN(CCO)CC1)CCCC2 (centres undefined)	Myeloid diff MLP active
Cn1c(C(=O)NCCN2CCN(c3ccccc3F)CC2)cc2c(=O)n(C)c3ccccc3c21	Myeloid diff MLP active
CCN(CC)c1ccc(S(=O)(=O)N2CCOCC2)cc1NC(=O)CSc1nncs1	none
COc1cccc2ccc(CC(O)(c3ccccc3)c3ccccc3)nc12	CRFBP-R2 block 58.4 (no result: IDE act, TPT1 inhibitor, IDE cell inh)
c1ccc2c(c1)nnn2-c1ncnc2sc3c(c12)CCCC3	CRFBP-R2 block 62.2
O=S(=O)(c1ccccc1)c1nc(-c2ccccc2)oc1NCc1cccnc1	none
CC(=O)Nc1c([N+](=O)[O-])cc2c3c(cccc13)CC2	none (no result: IDE act, CRFBP-R2 block, TPT1 inhibitor, IDE cell inh, CRFBP-R2 agonist)
CCOc1ccccc1N1CCN(C(=O)c2cc(-c3cccnc3)nc3c(Cl)cccc23)CC1	Myeloid diff MLP active
Cc1cccc(C(=O)NNC(=O)c2ccc3ccccc3c2)c1	none (no result: TPT1 inhibitor, IDE cell inh)
COC(=O)N/N=C/c1cc(N=Nc2ccccc2Cl)ccc1O	none
CC1=CC(=O)C(C(C)C)=C/C1=N/OS(=O)(=O)c1ccccc1	CRFBP-R2 agonist 51 (no result: Myeloid diff MLP)
Nc1ccc(C(=O)N/N=C\c2cc(N=Nc3cccc4ccccc34)ccc2O)cc1	CRFBP-R2 block 59.2
CCn1c(CCNC(=O)c2ccc(OC)cc2)nnc1SCc1ccc(Cl)c(Cl)c1	CRFBP-R2 agonist 136
CN1C(=O)C(=C2CCCCCC2)SC1=S	none
[O-][n+]1onc2c1CCc1c-2nn(-c2ccccc2Cl)[n+]1[O-]	none (no result: Myeloid diff MLP)
